PubChem BioAssay (NCI)
About 83,000 compounds went through this panel and 20% of them were active in at least one assay; those are over-represented in the sample as a whole.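 Assay: single dose, 48 h. Readout: percent growth (0 = no net growth; negative = cell death). Active: <10.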 Values without a mark were called inactive. The source made the active and inactive calls.

What was measured:
Assay in all cases: NCI-60 one-dose screen, 48 h (100 = growth as untreated, 0 = no growth, -100 = all killed)
Settings in all cases: 10 µM unless noted
NCI-H23 lung = test system: NCI-H23 lung
NCI-H226 lung = test system: NCI-H226 lung
HOP-62 NSCLC = test system: HOP-62 NSCLC
NCI-H460 lung = test system: NCI-H460 lung
HOP-92 NSCLC = test system: HOP-92 NSCLC
NCI-H522 lung = test system: NCI-H522 lung
A549/ATCC NSCLC = test system: A549/ATCC NSCLC
786-0 renal = test system: 786-0 renal
COLO 205 colon = test system: COLO 205 colon
DU-145 prostate = test system: DU-145 prostate
K-562 leukemia = test system: K-562 leukemia
MALME-3M melanoma = test system: MALME-3M melanoma
MDA-MB-231 breast = test system: MDA-MB-231 breast
RXF 393 renal = test system: RXF 393 renal
SF-268 CNS = test system: SF-268 CNS
SF-295 CNS = test system: SF-295 CNS
SF-539 CNS = test system: SF-539 CNS
UACC-257 melanoma = test system: UACC-257 melanoma
M14 melanoma = test system: M14 melanoma
NCI-H322M lung = test system: NCI-H322M lung

Row | SMILES | growth (NCI-H23 lung) | growth (NCI-H226 lung) | growth (HOP-62 NSCLC) | growth (NCI-H460 lung) | growth (HOP-92 NSCLC) | growth (NCI-H522 lung) | growth (A549/ATCC NSCLC) | growth (786-0 renal) | growth (COLO 205 colon) | growth (DU-145 prostate) | growth (K-562 leukemia) | growth (MALME-3M melanoma) | growth (MDA-MB-231 breast) | growth (RXF 393 renal) | growth (SF-268 CNS) | growth (SF-295 CNS) | growth (SF-539 CNS) | growth (UACC-257 melanoma) | growth (M14 melanoma) | growth (NCI-H322M lung)
1 | COc1ccc(N(CC(=O)NCCC[Te]c2ccccc2)C(=O)CNC(=O)OC(C)(C)C)cc1 | -15.5% (active) | 1.45% (active) | 1.88% (active) | -23.9% (active) | -19.9% (active) | -0.481% (active) | -9.26% (active) | 73.3% | 86.9% | 48.9% | 97% | 137% | 1.63% (active) | 114% | 24.2% | -10.8% (active) | -9.65% (active) | 109% | 9.09% (active) | –
2 | NC(=S)c1cn(C2OC(CO)C(O)C2O)c2ncnc(N)c12 (stereo not drawn) | -38.8% (active) | -12.7% (active) | -30% (active) | – | -4.97% (active) | -38.6% (active) | 4.83% (active) | -15.9% (active) | -47% (active) | -18.8% (active) | -42.3% (active) | -30.5% (active) | -9.11% (active) | -55.9% (active) | -20.9% (active) | -3.13% (active) | -53.1% (active) | -1.27% (active) | -57.9% (active) | -17% (active)
3 | COC(=O)[C@@H](C)C[C@H](Cc1ccccc1)NC(=O)c1nc([C@@H](C[C@H](C(C)C)N(C)C(=O)[C@@H](NC(=O)[C@H]2CCCN2C)C(C)C)OC(C)=O)sc1C | 31.8% | 43.4% | 21.1% | – | 8.77% (active) | -23.7% (active) | 16.1% | 14.3% | -74.2% (active) | 17.7% | 9.29% (active) | 54.4% | 14.1% | 39% | 30.6% | 10.6% | -8.41% (active) | 51.1% | 1.43% (active) | 35.2%
4 | Cc1ccc(Nc2nc3c(s2)C2=CC[C@@H]4[C@H](CC[C@]5(C)C(=O)CC[C@@H]45)[C@@]2(C)CC3)cc1 | 58.4% | 69.5% | 43.4% | – | 78.6% | 56.3% | 55.8% | 9.1% (active) | 63.5% | 46.5% | 19.8% | 70% | 52.8% | – | 56.3% | 5.48% (active) | 3.73% (active) | 80.3% | 62.2% | 61.8%
5 | CC(CC1CCCCC1)NCc1ccccc1 (stereo not drawn) | 85.7% | 101% | 102% | – | 80.1% | 94.6% | 98.2% | 99.9% | 103% | 108% | 109% | 88.9% | 97.3% | 99.6% | 103% | 93.6% | 103% | – | 90.2% | 95%
6 | N#C[S-].[Au+].c1ccc(CN2[CH-]N(Cc3ccccc3)C(c3ccccc3)=C2c2ccccc2)cc1 | 8.69% (active) | 24.4% | 16% | – | -25% (active) | -30.9% (active) | 12.8% | 7% (active) | -76.9% (active) | 23.6% | 0.413% (active) | -5.77% (active) | -36% (active) | 3.56% (active) | 29.9% | – | 22.9% | -9.77% (active) | 15.8% | 30.3%
7 | CC(=O)O[C@H]1C(=O)[C@@]2(C)[C@H]([C@H](OC(=O)c3ccccc3)[C@]3(O)C[C@H](OC(=O)[C@H](OC(=O)OC[C@@H]4COC(C)(C)O4)[C@@H](NC(=O)c4ccccc4)c4ccccc4)C(C)=C1C3(C)C)[C@]1(OC(C)=O)CO[C@@H]1C[C@@H]2O | 19.9% | 60.4% | 19.3% | 3.59% (active) | 64.6% | 1.08% (active) | 11.9% | 19.4% | -28.4% (active) | 6.23% (active) | 13.8% | 28.9% | 2.49% (active) | -9.73% (active) | 32% | -7.77% (active) | -9.82% (active) | 50.1% | -20% (active) | –
8 | ClC1=C(Cl)C(Cl)(C2(Cl)C(Cl)=C(Cl)C(Cl)=C2Cl)C(Cl)=C1Cl | -14.4% (active) | -81.5% (active) | 60.4% | 67.6% | -63.5% (active) | -68.2% (active) | 45% | -66.4% (active) | -68.6% (active) | -43.1% (active) | -24.6% (active) | -67.5% (active) | -29.3% (active) | -83.2% (active) | -46.4% (active) | 89.6% | -59% (active) | -60.4% (active) | -57.6% (active) | –
9 | OCCNC(Cc1ccccc1)c1ccc2c(c1)OCO2 (stereo not drawn) | 100% | 96.5% | 77.7% | 106% | 73.1% | 67.5% | 90.8% | 95.5% | 91% | 101% | 84.1% | 90.8% | 98.7% | 109% | 97.9% | 90% | 104% | 90.1% | 88.5% | –
10 | COc1ccc2nc(NC(=O)COc3cc(/C=C\c4cc(OC)c(OC)c(OC)c4)ccc3OC)sc2c1 | 32.1% | 40.1% | 45% | 4.25% (active) | 50.9% | -19.7% (active) | 25.7% | 61% | 26% | 0.406% (active) | 15.6% | 14.1% | 22.7% | -19.9% (active) | 42.3% | -2.09% (active) | -7.12% (active) | 59.5% | 22.9% | –
11 | CC[C@@H]1[C@@H](C)O[C@@](O)([C@@H](C)[C@H](O)[C@H](C)[C@H]2OC(=O)/C=C/C=C/[C@H](C)[C@@H]([C@@H](C)[C@@H](O)[C@H](C)[C@@]3(O)C[C@@H](O[C@H]4C[C@@H](O)[C@H](O)C(C)O4)[C@H](CC)[C@@H](C)O3)OC(=O)/C=C/C=C/[C@@H]2C)C[C@H]1O[C@@H]1C[C@@H](O)[C@H](O)C(C)O1 (stereo partly drawn) | -73.9% (active) | -57.5% (active) | -80.6% (active) | -72.6% (active) | -89.9% (active) | -81.8% (active) | -89.7% (active) | -86.1% (active) | -78.4% (active) | -97.5% (active) | -71.6% (active) | -97% (active) | -68.3% (active) | -96.7% (active) | -86.3% (active) | -86.5% (active) | -96.8% (active) | -89.5% (active) | -83.9% (active) | –
12 | O[C@H](CN1CC1)[C@@H](O)CN1CC1 | 65.8% | 79.7% | 61.8% | 15.5% | 87% | 93.9% | 66.3% | 43.2% | – | 39.5% | 65.9% | – | 109% | 77.2% | 45.5% | 19.6% | 24.6% | 86.3% | 48.9% | –
13 | CC1CN1CCCCN1CC1C (stereo not drawn) | 109% | 106% | 109% | 104% | 88.2% | 66.4% | 101% | 103% | 115% | 105% | 83.6% | 103% | 125% | 115% | 98.6% | 101% | 103% | 83.9% | 107% | –
14 | C=C1C(=O)O[C@H]2[C@H]1CC/C(COC(=O)C(=O)c1cn(Cc3ccccc3)c3ccccc13)=C\CC[C@@]1(C)O[C@@H]21 | -51.7% (active) | -70.3% (active) | 2.07% (active) | -11.4% (active) | -46.7% (active) | -69% (active) | -42.7% (active) | -75.3% (active) | -52.4% (active) | -54.1% (active) | 5.58% (active) | -41.7% (active) | -57.2% (active) | -90.2% (active) | -57.5% (active) | 18.8% | -51.3% (active) | -65.4% (active) | -66% (active) | –
15 | O=C(O)c1c(Cl)n(Cc2ccc(O)cc2)c2ccc(O)cc12 | 113% | 97.2% | 93.7% | 106% | 65% | – | 103% | 108% | 110% | 111% | 112% | 106% | 102% | 46.6% | 101% | 101% | 98.8% | 101% | 98% | –
16 | O=C(CN1CCN(C(=O)c2ccco2)CC1)Nc1ccc(Cl)cc1C(=O)c1ccccc1Cl | 85.3% | 95.1% | 105% | 104% | 73.9% | 67.7% | 77.2% | 95.8% | 95.9% | 111% | 80.6% | 104% | 49.2% | -11.8% (active) | 90.7% | 109% | 99.8% | 86.2% | 90.4% | –
